Drawing on PubChem BioAssay (NCI), this text covers growth for four molecules.

Holding throughout (assay): NCI-60 one-dose screen, 48 h (100 = growth as untreated, 0 = no growth, -100 = all killed)
One assay concerns HCT-15 colon. Particulars: 10 µM.
The next assay has as its system SNB-75 CNS. Particulars: 10 µM.
A further assay deals with SNB-19 CNS. The settings on record: 10 µM.
For a further assay, the system named is U251 CNS. Particulars: 10 µM.
The next assay deals with PC-3 prostate. Particulars: 10 µM.
In the next assay the test system is SK-MEL-5 melanoma. Particulars: 10 µM.
Another assay deals with UACC-62 melanoma. Particulars: 10 µM unless noted.
The subject of the next assay is LOX IMVI melanoma. Particulars: 10 µM.
In another assay the test system is SK-MEL-28 melanoma. The settings on record: 10 µM.
A further assay relates to EKVX NSCLC. Particulars: 10 µM.
A further assay deals with SN12C renal. The settings on record: 10 µM.
The test system of the next assay is UO-31 renal. Particulars: 10 µM.
The subject of the next assay is TK-10 renal. The settings on record: 10 µM unless noted.
The subject of another assay is ACHN renal. The settings on record: 10 µM.
The subject of another assay is CAKI-1 renal. The settings on record: 10 µM.
The subject of the next assay is A498 renal. Particulars: 10 µM.
The test system of a further assay is CCRF-CEM leukemia. Particulars: 10 µM.
Another assay deals with MOLT-4 leukemia. The settings on record: 10 µM.
Another assay concerns HT29 colon. The settings on record: 10 µM.
A further assay deals with SK-MEL-2 melanoma. The settings on record: 10 µM.

This is part of a sample that, as a whole, favours compounds with a hit. Of some 83,000 tested, about 20% had one in any assay.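 Single-dose data. Exposure time 48 hours. Values below 10 considered active.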 Values without a mark were called inactive. Activity calls are given as the source filed them.

`N#Cc1c(N)sc(=S)c2c1CCCC2`: the growth is 104% in the assay on HCT-15 colon; 104% with SNB-75 CNS; 105% with SNB-19 CNS; 107% with U251 CNS; 100% in the assay on PC-3 prostate; 114% in the assay with SK-MEL-5 melanoma. Further, the growth in the assay with UACC-62 melanoma was 114%; in the assay with LOX IMVI melanoma, 99.4%; in the assay with SK-MEL-28 melanoma, 112%; with EKVX NSCLC, 107%; in the assay on SN12C renal it was 105%; with UO-31 renal it was 91.6%. In addition, the growth with TK-10 renal is 116%; in the assay with ACHN renal it was 103%; with CAKI-1 renal it was 98.5%; with A498 renal, 113%; in the assay with CCRF-CEM leukemia it was 101%; with MOLT-4 leukemia, 95.4%.
In the case of `C/C=C/CC(C)C(O)C1C(=O)NC(CC)C(=O)N(C)CC(=O)N(C)C(CC(C)C)C(=O)NC(C(C)C)C(=O)N(C)C(CC(C)C)C(=O)NC(C)C(=O)NC(C)C(=O)N(C)C(CC(C)C)C(=O)N(C)C(CC(C)C)C(=O)N(C)C(C(C)C)C(=O)N1C` (stereo unspecified), the growth with HT29 colon was -37.2% (active); in the assay on SNB-19 CNS it was 41.7%; in the assay with U251 CNS, 29.7%; in the assay with PC-3 prostate, 11.7%; in the assay on SK-MEL-5 melanoma it was 2.67% (active); in the assay with UACC-62 melanoma, 2.53% (active). Further, the growth with LOX IMVI melanoma was 0.362% (active); with SK-MEL-28 melanoma it was -36.4% (active); with SK-MEL-2 melanoma, -36.5% (active); in the assay on EKVX NSCLC, 26.7%; in the assay on SN12C renal it was 27.4%; with UO-31 renal, 24.1%. The growth is 31.3% with TK-10 renal; 16.8% with ACHN renal; 31% in the assay on CAKI-1 renal; -5.73% (active) in the assay with A498 renal; -4.07% (active) with MOLT-4 leukemia.
`CC(=O)c1ccc(C)c(N)c1`: the growth with HCT-15 colon is 100%; in the assay with SNB-75 CNS, 97.6%; with SNB-19 CNS, 99%; with U251 CNS, 98.4%; in the assay on PC-3 prostate it was 92.8%; with SK-MEL-5 melanoma, 110%. The growth is 99.9% in the assay with UACC-62 melanoma; 76.8% in the assay on LOX IMVI melanoma; 105% in the assay on SK-MEL-28 melanoma; 91.8% with EKVX NSCLC; 96% with SN12C renal; 81.4% in the assay with UO-31 renal. In addition, the growth with TK-10 renal was 98.5%; with ACHN renal, 101%; in the assay on CAKI-1 renal, 92.9%; in the assay with A498 renal, 95.4%; with CCRF-CEM leukemia, 94.3%; in the assay on MOLT-4 leukemia it was 103%.
Take `CCN(CC)C(=O)/C=C(/C)c1ccccc1`: the growth was 104% in the assay with HCT-15 colon; 105% with SNB-19 CNS; 105% with U251 CNS; 93.4% in the assay on PC-3 prostate; 90.1% in the assay on SK-MEL-5 melanoma; 103% in the assay with UACC-62 melanoma. Further, the growth in the assay with LOX IMVI melanoma is 98.7%; in the assay with SK-MEL-28 melanoma, 106%; in the assay on SK-MEL-2 melanoma, 113%; in the assay with EKVX NSCLC, 107%; in the assay on SN12C renal it was 104%; in the assay on UO-31 renal, 102%. The growth with TK-10 renal is 107%; with ACHN renal it was 110%; in the assay on CAKI-1 renal, 100%; in the assay with A498 renal, 86.6%; in the assay with CCRF-CEM leukemia, 100%; in the assay with MOLT-4 leukemia it was 114%.
